Screens from PubChem.
Hits are enriched below; roughly 9% of the tested compounds scored in any of these assays.
PLK1 PBD inh = inhibitors of human PLK1 polo-box domain binding; P53350; Plk1 PBD binding of FITC phosphopeptide, fluorescence polarization; Potency, µM, inactives show max response, negative = inhibition, usual class: inhibitors; actives 2.8% (n = 360,000); AID 720504; also: series mostly up to about 57 µM; % is scaled to controls: 0 for no effect and ±100 for the full control effect; nearly all actives have a fitted effect of over 65% in size
HP1b chromo inh = blocks HP1-beta chromodomain binding to methylated histone tails. P83916. AlphaScreen HP1-beta / biotin-H3K9me3 peptide binding. Potency, µM (top dose mostly 114 µM), for the others: top-dose activity change, negative = inhibition, actives largely listed as inhibitors. actives 0.56% (n = 390,000); also: nearly all actives have a fitted effect of over 70% in size
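HP1-beta protein (50 nM final) preincubated 30 min at room temperature with biotinylated H3(1-18)K9me3 peptide (50 nM) in PBS pH 7.4, 0.01% Tween-20, then compound added for 30 min. AlphaScreen streptavidin donor/nickel chelate acceptor beads (10 ug/mL final), 30 min dark, luminescence read.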
G9a block = G9a (human) methyltransferase inhibition. Potency, µM (top dose mostly 102 µM), for inactives: at the top dose activity, negative = inhibition, usual class: inhibitors. AID 504332. G9a H3K9 monomethylation, AlphaScreen, 2 h. actives 8.8% (n = 350,000). Q96KQ7; also: % is scaled to controls: 0 for no effect and ±100 for the full control effect; nearly all actives have a fitted effect of over 75% in size
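G9a (20 nM) preincubated 15 min RT with compounds, then 500 nM biotinylated H3K9 peptide and 20 uM SAM added; 2 h RT reaction. Monomethyl-H3K9 product detected by AlphaScreen with anti-H3K9me1 antibody, streptavidin donor and anti-rabbit IgG acceptor beads.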
BAZ2B block = BAZ2B (human) inhibition | AlphaScreen BAZ2B-H3K14Ac peptide displacement | Potency, µM (series often up to 114 µM), for inactives: top-dose activity change, negative = inhibition, hits mostly inhibitors | actives 4.4% (n = 360,000) | AID 504333; also: % is scaled to controls: 0 for no effect and ±100 for the full control effect; nearly all actives have a fitted effect of over 60% in size
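BAZ2B (50 nM) with biotin-H3(5-23)K14Ac peptide (50 nM) in PBS pH 7.4, 0.01% Tween-20, preformed 30 min, then compound 30 min at room temperature; top concentration 110uM. AlphaScreen streptavidin donor/nickel chelate acceptor beads (10 ug/mL final), 20 min dark, signal read.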
JMJD2A Tudor inh = inhibitors of human JMJD2A Tudor domain | O75164 | AlphaScreen JMJD2A-Tudor / H3K4me3 peptide binding | Potency, µM (top dose mostly 114 µM), inactives show at the top dose activity change, negative = inhibition, most hits filed as inhibitors | actives 4.4% (n = 390,000) | AID 504339; also: % is scaled to controls: 0 for no effect and ±100 for the full control effect; nearly all actives have a fitted effect of over 50% in size
12-LOX inh = ALOX12 (human) lipoxygenase inhibition | Potency, µM (top dose mostly 108 µM), for inactives: at the top dose activity change, negative = inhibition, hits mostly inhibitors | AID 1671190 | actives 1.1% (n = 580,000) | purified 12hLO, xylenol orange hydroperoxide absorbance; also: % is scaled to controls: 0 for no effect and ±100 for the full control effect
Target sequence (P18054 whole entry, looked up): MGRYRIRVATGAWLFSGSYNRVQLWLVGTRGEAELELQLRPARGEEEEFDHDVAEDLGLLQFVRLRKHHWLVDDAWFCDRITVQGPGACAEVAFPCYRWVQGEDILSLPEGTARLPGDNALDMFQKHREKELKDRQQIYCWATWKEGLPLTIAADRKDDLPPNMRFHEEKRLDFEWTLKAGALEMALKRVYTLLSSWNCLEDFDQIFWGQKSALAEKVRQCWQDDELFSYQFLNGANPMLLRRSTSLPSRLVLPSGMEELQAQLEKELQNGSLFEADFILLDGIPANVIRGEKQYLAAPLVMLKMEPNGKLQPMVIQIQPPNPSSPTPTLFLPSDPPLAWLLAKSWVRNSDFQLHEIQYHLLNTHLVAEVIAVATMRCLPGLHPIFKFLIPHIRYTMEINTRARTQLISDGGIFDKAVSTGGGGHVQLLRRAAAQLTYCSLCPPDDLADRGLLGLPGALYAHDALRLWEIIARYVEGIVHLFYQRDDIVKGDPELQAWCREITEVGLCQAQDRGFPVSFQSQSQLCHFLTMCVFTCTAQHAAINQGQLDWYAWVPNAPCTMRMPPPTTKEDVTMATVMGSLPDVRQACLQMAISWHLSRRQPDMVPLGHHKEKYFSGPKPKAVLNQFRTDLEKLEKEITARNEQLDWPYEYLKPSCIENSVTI
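Purified human 12hLO at 150 nM in 25 mM Hepes, 0.01% Triton X-100, pH 7.0, preincubated 15 min at room temperature with compound. Reaction started with 40 uM arachidonic acid, 30 min at room temperature. Hydroperoxide measured by Fe-xylenol orange, 573/405 nm absorbance ratio.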
Numbers without * were called inactive; ? = inconclusive; · = no result given; [ ] = dose if it differs, or a comment. Calls follow the shape of the dose curve; as a rule, active = well fitted curve in the direction sought with a large enough effect; inconclusive = small, poorly fitted or top-dose-only effect, or another doubt; inactive = no such curve, though single readings can be large; an effect the other way counts as inactive or inconclusive. Potency is read from the fitted curve at half-maximal effect.

SMILES	PLK1 PBD inh	HP1b chromo inh	G9a block	BAZ2B block	JMJD2A Tudor inh	12-LOX inh
N#C/C(=N/Nc1ccc(OC(F)(F)F)cc1)C(N)=S	-8.3%	-18.7%	·	35.5µM*	?	?
CN(C)c1ccc(S(=O)(=O)NCC(=O)NCc2ccccc2)cc1[N+](=O)[O-]	11.9µM*	-5.1%	44.7µM*	?	?	-9.0%
Cc1ccc(NC(=S)NCC2CCCO2)cc1 (stereo not given)	-7.1%	32.7%	-4.6%	-8.0%	-18.0%	-0.1%
CN(C)c1ccc(/C=N/NC(=O)c2ccc(Cl)cc2)cc1	-0.2%	8.2%	13.5%[59 µM]	-6.6%	?	-20.4%
O=S(=O)(c1ccccc1)c1nc(-c2ccccc2)oc1N1CCOCC1	-8.8%	28.5%	3.6%	-6.4%	-22.1%	9.4%
COc1cc(Cl)c(C)cc1NC(=O)c1ccc2c(c1)OCO2	4.7%	51.0%	-23.7%	-25.4%	4.3%	6.8%
O=C(Cc1c(F)cccc1Cl)Nc1cc(S(=O)(=O)N2CCCCC2)ccc1N1CCOCC1	-2.4%	2.1%	-4.0%[12.7 µM]	-8.5%	-18.7%	0.0%
CCOc1cccc(C(=O)N(Cc2ccc(N(C)C)cc2)CC2CCCO2)c1 (stereo not given)	·	3.0%	14.1µM*	50.1µM*	?	-21.0%
O=C(Nc1cccc(C(F)(F)F)c1)O[C@@H]1CO[C@H]2[C@@H]1OC[C@@H]2n1nnnc1SC1CCCC1	·	·	·	·	·	10.7%
CCOc1ccc(CNC(=O)Cn2ccc3cc(S(=O)(=O)N4CCCC4)ccc32)cc1	26.7µM*	17.9%	19.2%	-7.8%[57.1 µM]	?	42.9%
COc1ccc(C(CC(=O)N2CCCC(C)C2)c2c(OC)cc(OC)c3c(-c4ccccc4)cc(=O)oc23)cc1 (stereo not given)	?	-9.8%	16.6%[12.7 µM]	44.7µM*	44.7µM*	?
CCOc1c(C)cc2[nH]c(CCC(=O)O)nc2c1C	-5.2%	29.1%	12.6µM*	-3.1%	-5.7%	0.0%
CCCc1cc(C(=O)N/N=C2\CC3CCC2(C)C3(C)C)cs1 (stereo not given)	·	·	·	·	·	12.6%
O=C(NNC(=O)C1C2C=CC(C2)C1C(=O)O)c1ccccc1O (stereo not given)	-4.1%	37.4%	-7.9%	50.1µM*	-17.4%	0.4%
COc1ccc(OC)c(NC(=O)c2c(NCc3cccs3)sc3c2CCCC3)c1	·	-15.3%	?	35.5µM*	39.8µM*	?
Cc1ccc(NC(=O)C2CCCC2)cc1	·	·	·	·	·	-3.5%
COc1cnc(-c2ccccn2)nc1Sc1ccc(F)cc1	1.8%	13.3%	-3.0%	28.2µM*	?	0.1%
Cc1ccc(NC(=O)CN2CCCC2)cc1	-9.2%	21.8%	·	3.6%	-12.1%	-0.4%
Cc1cccc(C(=O)Nc2cc3c(cc2N2CCOCC2)n(C)c(=O)n3C)c1	·	6.2%	-2.2%[59 µM]	-31.8%	-7.2%	-12.4%
Cc1ccccc1S(=O)(=O)NC1OC(=O)C(Cl)=C1Cl (stereo not given)	?	23.0%	-12.7%[59 µM]	?	?	?
CCn1c(SCC(=O)Nc2nc3ccc(C)cc3s2)nc2c(c1=O)SC(C)C2 (stereo not given)	?	-23.3%	-29.1%	?	-34.2%[11.4 µM]	·
CC(C)Nc1nc(NC(C)C)nc(C(N)=O)n1	-3.5%	0.6%	2.5%[12.7 µM]	50.1µM*	-34.3%	?
c1ccc(CN2CCNc3cc(-c4ccncc4)ncc3C2)cc1	·	·	·	·	·	2.7%[176 µM]
Cc1cc2cc(NS(=O)(=O)c3ccc4ccccc4c3)ccc2[nH]1	·	·	·	·	·	10µM*
c1ccc(-c2cc(N3CCOCC3)nc3ccccc23)cc1	0.0%	8.7%	4.47µM*	50.1µM*	3.16µM*	?
Nc1nc(NC(=O)c2ccccc2)nn1-c1ccccc1	-12.1%	60.7%	15.4%	?	-8.8%	-3.2%
COc1ccc(NC2=C(C(C)=O)C(c3ccccc3)C(C(C)=O)C(C)(O)C2)cc1 (stereo not given)	-11.3%	12.0%	?	-25.3%	-24.6%	-12.5%
N#CC1=C2SCN(Cc3ccco3)CN2C(=O)CC1c1c(F)cccc1Cl (stereo not given)	26.7µM*	?	1.58µM*	-5.9%	14.1µM*	?
